Source: PubChem BioAssay AID434958 (Southern Research Specialized Biocontainment Screening …, 2010)
Among all 1,200 compounds or so, about 400 (33%) were called active. A selection follows. Results with a measured potency or affinity are listed apart. Values without a mark were called inactive. No rule for the calls is given here.

assay: mammalian cell cytotoxicity, dose response, cytotoxicity control (AID 434958); conditions: cytotoxicity counter-screen; series mostly up to 40 µM; viability: at the top concentration;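 also: cells exposed to compound for 72 hours before readout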

SMILES	viability [%]
O=C(COC(=O)c1ccc([N+](=O)[O-])s1)NCc1ccccc1	97.2
Cc1ccsc1C(=O)NNC(=O)c1csc(N2CCOCC2)n1	102
COC(=O)c1ccc(/C=N/NC(=O)c2cccc(F)c2)cc1	94.4
COc1ccc2ccccc2c1/C=N/NC(=O)c1cccc(Br)c1	82.7
COc1ccc(/C=C/C(=O)N(C(C)C)C(C)C)cc1Br	97
COc1cc(/C=C/C(=O)NC(C)(C)C)ccc1OCc1ccccc1	91.2
CC1(C)CC(=O)c2cc(C(=O)NCc3ccco3)c(=O)n(-c3ccccc3)c2C1	96.6
CCC1(c2ccc(Cl)cc2)NC(=S)N(c2ccc(C)cc2)N1 (centres undefined)	95.2
CC(=O)NC(=S)Nc1ccc(NC(=O)c2cccnc2Cl)cc1	95.4
CCCCN=C1CC(C)(C)CC(=O)/C1=C(/O)CCC	101
CCOC(=O)c1c(C)[nH]c(C(=O)COC(=O)CCC2CCCC2)c1C	105
CCOc1ccc2nc(SC3CC(=O)N(c4cccc(OC)c4)C3=O)sc2c1 (centres undefined)	100
CCc1cc2c(=O)oc(-c3ccccc3F)nc2s1	104
CCCCN1C(=O)c2ccc(C(=O)Nc3cccc(C)c3C)cc2C1=O	98.7
CCOC(=O)c1nc(N2CCN(C(=O)OCC)CC2)c2c3c(sc2n1)CCCC3	86.8
CC(=O)Nc1ccc(C(=O)N(C2=NC(C)CS2)c2ccc(Cl)cc2)cc1 (centres undefined)	84.4
COc1ccc(C2C(C#N)=C(SCC(=O)Nc3ccc(C)cc3)NC3=C2C(=O)CC(C)(C)C3)cc1 (centres undefined)	84.9
CCCCNC(=O)c1onc(CSc2ccccc2CC)c1C(=O)O	99.5
CCCC(=O)Nc1ccc(NC(=S)NC(=O)c2cccs2)cc1	96.4
CCCC(=O)N1CCN(c2ccc(NC(=S)NC(=O)CC)cc2)CC1	83.8
Cc1ccc(C(=O)OCCN2CCN(c3ncc(C(F)(F)F)cc3Cl)CC2)cc1	89.8
N#Cc1c(-c2cccs2)cc(-c2ccccn2)nc1N	87.3

SMILES	viability [%]
Cc1cc(C)c2c(N)c(S(=O)c3ccc(C(C)(C)C)cc3)sc2n1 (centres undefined)	102
CC(=O)c1ccc(OCCCC(=O)OCC(=O)N2CCN(c3ccccc3)CC2)cc1	100
Cc1nnc(SCc2cccc(Cl)c2)n(N)c1=O	95.2
Cc1cccc(/C=N\NC(=O)c2csnn2)c1	99.9
O=C(Cc1ccc(Cl)cc1Cl)Nc1ccc(OC(F)F)c(Cl)c1	104
CCOC(=O)Cn1c(C)cc(=O)c2cccc(C)c21	105
O=C(Nc1ccccc1Br)c1cccc2ccccc12	91.8
Cc1ccn2c(CNCCn3nc(C)cc3C)c(C(=O)N3CCCCCC3)nc2c1	98.5
COc1ccc(C(=O)NC(=S)NC(C)(C)C)cc1Br	82.4
COc1ccc(C2(CNC(=O)c3cc([N+](=O)[O-])cc([N+](=O)[O-])c3)CCCC2)cc1OC	95.8
CN1C2CCC1CC(OC(=O)c1ccc([N+](=O)[O-])cc1)C2 (centres undefined)	104
CCC(=O)c1ccc(OCc2ccc(C(=O)OC)cc2)c(OC)c1	106
O=C(COC(=O)Cc1ccc(S(=O)(=O)N2CCCCC2)s1)Nc1ccc2c(c1)OCO2	97
CC(=O)Nc1ccc(SCC(=O)c2cc(C)n(CC(F)(F)F)c2C)cc1	95.3
CCOC(=O)Cn1c(=NC(=O)C2CC2)sc2c(C)cc(C)cc21	97.5
O=C(COc1ccccc1[N+](=O)[O-])N(Cc1cccc(Br)c1)C1CCS(=O)(=O)C1 (centres undefined)	95
O=C(OCC(=O)N(Cc1ccccc1)C1CCS(=O)(=O)C1)c1cc2c(s1)CCCC2 (centres undefined)	87.1
Cc1ccc(C(=O)NCC2(c3ccccc3)CCCC2)cc1	81
COCCNC(C(=O)Nc1ccc(C)cc1[N+](=O)[O-])c1ccccc1 (centres undefined)	96.9
CC(NC(=O)CSc1nc2ccccc2c(=O)[nH]1)c1ccccc1 (centres undefined)	91.8
CCOC(=O)COc1nc(-c2ccc(Cl)cc2)cc(-c2ccco2)c1C#N	98.2
CN(c1ccc(OCC(=O)OCC(=O)c2c(N)n(C)c(=O)n(C)c2=O)cc1)S(=O)(=O)c1ccc2ccccc2c1	99.8

SMILES	viability [%]
CC1(C)CC(CCNC(=O)CCl)(c2ccccc2)CCO1 (centres undefined)	81.7
Cn1ccnc1C(=O)Cc1ccc([N+](=O)[O-])cc1	94.1
CCOC(=O)c1sc(NC(=O)CSc2n[nH]c(CC(C)C)n2)nc1C	86.7
CCOC(=O)c1c(NC(=O)C(=O)N/N=C/c2ccccc2OC)sc2c1CCCCC2	96.4
Cc1ccccc1C(=O)NC(=S)Nc1sc2c(c1C#N)CCC(C)C2 (centres undefined)	90.5
Cc1cc(C(=O)CSc2nnnn2-c2ccccc2)c(C)n1-c1ccc2c(c1)OCO2	81.2
O=C(Nc1nc(-c2ccc(F)c(F)c2)cs1)c1cnccn1	82.3
COc1c(NC(C)=O)c2ccccc2c2ccccc12	106
COc1ccc2nc(SCc3cccc(C)c3)nc(C)c2c1	85.5
NC(=S)N/N=C/c1cccc(/C=N/NC(N)=S)c1	93.9
O=C(Cn1c(=O)c2cccn2c2ccccc21)NCCc1ccc(Cl)cc1	104
Cc1ccc(-n2ncc3c(=O)n(CC#N)cnc32)cc1C	89
COc1ccc(C2CC(c3c(-c4ccccc4)c4cc(Cl)ccc4[nH]c3=O)=NN2S(C)(=O)=O)cc1 (centres undefined)	85.1
CC(=O)c1sc(N/N=C\c2ccc(N(C)C)cc2)nc1C	96.8
CC(C)c1ccc(/C=C/C(=O)NC2CCCCC2)cc1	101
CN(C)/N=C/c1ccc(/C=N/NC(N)=S)o1	95.5
O=C(N/N=C/c1cccc(Br)c1)c1ccc(Cn2cc(Br)cn2)o1	100
O=C1OC(c2ccco2)=N/C1=C\c1ccc(-c2cccc(C(F)(F)F)c2)o1	90.5
CC1(C)C2CC=C(/C=N/NC(=O)c3ccccc3O)C1C2 (centres undefined)	88.5
CC1=NN(c2ccccc2)C(=O)/C1=C/c1c(O)[nH]c(=S)[nH]c1=O	96.3
Cc1cc(N2CCN(c3ccccc3)CC2)nc2ccccc12	85.2
COc1ccc(NC(=O)C(Cc2ccccc2)n2cccc2)c(OC)c1 (centres undefined)	97.5

SMILES	viability [%]
CCCN1C(=O)c2ccc(C(=O)Nc3cc(C)on3)cc2C1=O	99.8
COc1ccc(OC)c(NC(=O)CSC2=C(C#N)C(c3ccco3)C3=C(CCCC3=O)N2)c1 (centres undefined)	89.4
CC(=O)c1ccc(-n2c(C)ccc2-c2ccccc2)cc1	91.2
COc1cc(NC(=S)NC(=O)c2cccs2)ccc1NC(=O)C(C)C	86.8
Cc1ccc(/C=C/C(=O)OCC(=O)NC(C)c2ccccc2)o1 (centres undefined)	95.2
CCOC(=O)N1CCC(N2CCN(S(=O)(=O)c3ccc(Cl)cc3)CC2)CC1	98.2
COc1ccc(-c2csc(Nc3ccc(C)cn3)n2)cc1OC	89.5
Cc1nnnn1/C(=C\c1ccccc1)C(=O)OCC(=O)Nc1ccc(Cl)cc1F	101
Cc1ccccc1OCC(=O)Nc1ccccc1-c1ccccc1	86.1
c1ccc(-c2noc(-c3cccc4ccccc34)n2)cc1	93.3
O=C(CC(=O)c1ccccc1)Nc1ccc2c(c1)OCCO2	104
Cc1ccc(CC(=O)Nc2nc3ccccc3[nH]2)cc1C	91.3
O=C(Cc1ccccc1Cl)Nc1nc2ccccc2[nH]1	102
COc1ccc2sc(-c3ccc(N(C)C)cc3)c(C#CC(C)(C)O)c2c1	81.6
CSc1nnc(C)c(/C=C/Nc2ccc(Cl)cc2)n1	95.5
Cn1cc(C(=O)N/N=C/C(Br)=C\c2ccccc2)ccc1=O	96
CCOc1cc(C(=O)N2CCC(CC3CC(c4ccccc4)=NO3)(C(=O)NCc3ccc(OC)cc3)CC2)cc(OCC)c1OCC (centres undefined)	81.2
CC/C(=N\NC(=S)NC(C)C)c1ccc(OC)c(OC)c1	82.5
c1ccc(-n2c3ccccc3c3ccccc32)cc1	95
CSc1cccc(NC(=O)c2ccc(Cl)nc2)c1	90
C/C(=N\NC(=O)c1cccc(Cl)c1)c1cccc(NC(=O)C(C)C)c1	90.2
CC(C)C[C@H](NC(=O)c1nc[nH]c1C(=O)N1CCN(C(=O)OC(C)(C)C)CC1)C(=O)OCc1ccccc1	84.4

SMILES	viability [%]
O=C(N[C@@H](Cc1ccccc1)C(=O)CCl)OCc1ccccc1	104
O=C1CC(Nc2ccc(N3CCOCC3)cc2)C(=O)N1C1CCCCC1 (centres undefined)	104
O=C(O)CCN1C(=O)/C(=C/c2ccc(-c3nc4ccccc4s3)o2)SC1=S	97.4
COc1ccc(-c2cc3nc(C)cc(N4CC(C)CC(C)C4)n3n2)cc1 (centres undefined)	90.8
C/C(CC(=O)Nc1c(C)cc(C)cc1C)=N\NC(=O)c1cnccn1	102
O=C(OCC(=O)N1CCc2ccccc21)c1ccc(Cl)nc1	96.5
Cc1cc(NC(=O)CCS(=O)(=O)c2nc(-c3ccccc3)cc(C(F)(F)F)n2)no1	95.8
CC/C(=N\NC(=O)c1ccc(N(C)C)cc1)c1ccccc1	94.5
O=C(COn1nnc2ccc(Cl)cc21)NC12CC3CC(CC(C3)C1)C2	86.8
CCc1ccc(NC(=O)C2C3/C=C\CCCCC32)cc1 (centres undefined)	89.2
CCOC(=O)/C=C/c1ccc2c(c1)S(=O)(=O)N(Cc1ccc(OC)cc1)[C@H]2CC(=O)OCC	101
O=C(COC(=O)C1=COCCO1)Nc1ccc2c(c1)OCO2	98
CCOC(=O)c1c(C)[nH]c(N=Nc2ccccc2Cl)c1C	82.2
COCCCNCCOCCOc1ccc(C)cc1Br	89.6
COc1cccc(NC(=S)Nc2cc(C)cc(C)n2)c1	92.3
O=C(O)c1cc(-c2ccco2)nc2ccc(Br)cc12	96.8
CN(C)S(=O)(=O)n1cc(/C=C(\NC(=O)c2ccccc2)C(=O)NCCN2CCOCC2)c2ccccc21	99.1
CCOC(=O)c1ccc(N2CN(CCc3ccccc3)CNC2=S)cc1	94.3
CC(C)(C)c1nnc2sc(SCC(=O)c3cccs3)nn2c1=O	101
CNC(=O)COC(=O)c1ccccc1NC(=O)c1ccco1	89.6
CCCn1nc(NC(=O)c2ccco2)c2cc3cc(C)ccc3nc21	90.7
